The structures appear in SMILES notation. Records with an inconclusive call do not appear. The source made the active and inactive calls. Calls follow the shape of the full dose curve. Where a SMILES comes first, the peptide text is derived from it. [ ]: non-standard residue; d: D form. pGlu = O=C1CC[C@@H](C(=O)O)N1

Sequence of Vitamin D3 receptor (Homo sapiens) (P11473 whole entry, looked up): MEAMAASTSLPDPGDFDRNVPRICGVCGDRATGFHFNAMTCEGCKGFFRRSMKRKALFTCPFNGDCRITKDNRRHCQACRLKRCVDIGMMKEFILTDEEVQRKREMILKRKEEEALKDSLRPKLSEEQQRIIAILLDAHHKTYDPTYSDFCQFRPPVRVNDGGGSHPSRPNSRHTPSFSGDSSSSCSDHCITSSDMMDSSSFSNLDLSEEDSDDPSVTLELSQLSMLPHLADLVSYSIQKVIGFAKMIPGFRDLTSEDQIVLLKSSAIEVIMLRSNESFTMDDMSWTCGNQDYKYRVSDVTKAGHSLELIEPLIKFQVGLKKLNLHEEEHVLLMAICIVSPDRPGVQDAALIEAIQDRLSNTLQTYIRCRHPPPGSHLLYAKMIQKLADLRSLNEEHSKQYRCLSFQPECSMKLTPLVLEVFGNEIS

This test has as its target Vitamin D3 receptor (Homo sapiens) (UniProt P11473). As to the kind of experiment: qHTS assay to identify small molecule agonists of the vitamin D receptor (VDR) signaling pathway (AID 743222). The following applies: HEK293T VDR-UAS-bla, beta-lactamase FRET ratio, 16 h; series mostly up to 63.5 µM. From the text:
National Center for Advancing Translational Sciences [NCATS]
NIH Chemical Genomics Center [NCGC]
U.S. Environmental Protection Agency [EPA]
National Institutes of Environmental Health Sciences [NIEHS]
National Toxicology Program [NTP]
U.S. Food and Drug Administration [FDA]
The vitamin D receptor (VDR), a member of nuclear hormone receptor superfamily, plays a critical role in calcium homeostasis and bone metabolism. It is also involved in cell differentiation and growth, and thrombogenicity.
Tox21 Assay Protocol Summary:
VDR-bla cells were dispensed at 2,000 cells/6 uL/well into black wall/clear-bottom 1536-well plates using a Multidrop Combi (Thermo Fisher Scientific, Waltham, MA) dispenser. After the assay plates were incubated at a 37C and 5% CO2 for 4 h, 23 nL of compounds dissolved in DMSO, positive controls or DMSO only was transferred to the assay plate by a Pintool station (Kalypsys, San Diego, CA). The plates were incubated at 37C and 5% CO2 for 16 h. After 1 uL of LiveBLAzerTM B/G FRET substrate was added using a Bioraptr Flying Reagent Dispenser (FRD) workstation (Beckman Coulter, Indianapolis, IN, USA), the plates were incubated at room temperature for 2 h, and fluorescence intensity was measured by an Envision plate reader (PerkinElmer, Shelton, CT).
Regarding `O=C1NC(=O)C2CC=CCC12` (stereo not given), the result was inactive. In the case of `CCCCCCCCCCCCCCCCCCO`, the outcome was inactive. `CCC(C)(CCCC(C)C)OC(C)=O` (stereo not given): the result was inactive. With `O=CN(CCO)CCO`, the result was inactive. On to `O=C(O)Cc1csc(-c2ccc(Cl)cc2)n1`, for which the result was inactive. To `CCCc1ncc(C[n+]2ccccc2C)c(N)n1` belongs “inactive”; to `Cc1ccnc(NS(=O)(=O)c2ccc(N)cc2)n1`, “inactive”.

As to `C=CCCCCCCCCC(=O)OCC`, the result was inactive. The same measure for `C[N+]1(C)CCCC(OC(=O)C(O)(c2ccccc2)c2ccccc2)C1` (stereo not given): “inactive”; for `C1CCC2=NCCCN2CC1`: “inactive”; for `CCOC(=O)c1cnc2c(cnn2CC)c1NN=C(C)C`: “inactive”. For the compound `CCCCOCCOC(=O)COc1cc(Cl)c(Cl)cc1Cl`, the result was inactive. To `Cc1coc2ccccc2c1=O` belongs “inactive”; to `C[C@@H]1CCC[C@H](C)N1`, “inactive”; to `O=C(c1ccccc1)C1(O)CCCCC1`, “inactive”.

As to `Cc1nc(C2CCCCC2)c(-c2ccc(S(N)(=O)=O)c(F)c2)o1`, the result was inactive. To `C=C(C)C(=O)OCC(O)CO` (stereo not given) belongs “inactive”.

As to `Cc1onc(-c2c(Cl)cccc2Cl)c1C(=O)Cl`, the result was inactive.

In the case of `CC1(C)OC[C@@H](COC(=O)CCc2ccc(OC[C@@H](O)CNCCNC(=O)N3CCOCC3)cc2)O1`, the result was inactive.

Turning to `O=C(c1ccccc1O)c1ccccc1O`, the outcome was inactive.

For the compound `CC(=O)O[C@@]12CO[C@@H]1C[C@H](O)[C@@]1(C)C(=O)[C@H](O)C3=C(C)[C@@H](OC(=O)[C@H](O)[C@@H](NC(=O)OC(C)(C)C)c4ccccc4)C[C@@](O)([C@@H](OC(=O)c4ccccc4)[C@H]21)C3(C)C`, the result was inactive. To `CN1C(C)(C)CC(O)CC1(C)C` belongs “inactive”; to `CCN[C@H]1C[C@H](C)S(=O)(=O)c2sc(S(N)(=O)=O)cc21`, “inactive”; to `CCOC(=O)C1=NOC(c2ccccc2)(c2ccccc2)C1`, “inactive”.

Take `C1CCC2(CCCCO2)OC1`: the result was inactive.

As for `CN(C)[C@@H]1C(=O)C(C(=O)NCN2CCCC2)=C(O)[C@@]2(O)C(=O)C3=C(O)c4c(O)cccc4[C@@](C)(O)C3C[C@@H]12` (stereo not given in full), the outcome was inactive. The same measure for `CC(=O)c1ccc2ccccc2c1`: “inactive”; for `CCOC(=O)OC(C)OC1=C(C(=O)Nc2ccccn2)N(C)S(=O)(=O)c2ccccc21` (stereo not given): “inactive”; for `C=COC(=O)C(C)(CC)CCC(C)C` (stereo not given): “inactive”.

As to `CC(C)COC(=O)c1ccc(N)cc1`, the result was inactive.

Take `CC1=NN(c2cccc(S(=O)(=O)O)c2)C(=O)C1`: the result was inactive. Regarding `C=COCC1CCC(COC=C)CC1` (stereo not given), the outcome was inactive. The same measure for `CCNC(=O)[C@@H]1CCCN1C(=O)[C@H](CCCN=C(N)N)NC(=O)[C@H](CC(C)C)NC(=O)CNC(=O)[C@H](Cc1ccc(O)cc1)NC(=O)[C@H](CO)NC(=O)[C@H](Cc1c[nH]c2ccccc12)NC(=O)[C@H](Cc1cnc[nH]1)NC(=O)[C@@H]1CCC(=O)N1` ([pGlu]HWSYGLRP-NHEt): “inactive”; for `c1ccc(Cc2ccccc2)cc1`: “inactive”; for `Clc1cc(Cl)c(Cl)nc1Cl`: “inactive”.

For `COC(=O)Nc1ccc(Cl)c(Cl)c1`, the outcome was inactive.

`Cc1ncc([C@@H](CCCCCCc2ccc3c(n2)NCCC3)CC(=O)O)cn1`: the outcome was inactive. Consider `CN1CCN(c2cc3c(nn2)Oc2ccccc2N3C)CC1`, for which the outcome was inactive. The same measure for `CC(C)NNC(=O)c1ccncc1`: “inactive”; for `c1ccc2sc(SN3CCOCC3)nc2c1`: “inactive”.

(Values after PubChem BioAssay (Tox21).)
